Measured values reported in PubChem BioAssay AID1159580 (chemical genetic matrix, 2015).
Out of some 5,500 compounds screened, about 2,000 (36%) were called active. About 18% were inconclusive and are not listed. Rule as the data show it: active = normalized growth mostly below about 0.91 (no sharp cut-off); inconclusive = no clear call, values can overlap the other calls; inactive = mostly above about 0.92. The list shows a part of the results.

Assay: chemical genetic growth profiling, strain panel (AID 1159580);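 also: tested at 20 µM; growth read once vehicle control cultures reached saturation at 30 °C; 1 = growth at the plate median or of vehicle wells; lower values mean less growth of the strain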
Conditions: growth OD

Measured: normalized growth

Oc1cccc2cccnc12
active: S. cerevisiae deletion strains, locus YKL009W, strain mrt4, active compounds read low 0.741 | S. cerevisiae deletion strains, locus YKL068W, active compounds read low 0.0531 | S. cerevisiae deletion strains, locus YKL085W, strain MDH1 (second series), active compounds read low 0.0521 | S. cerevisiae deletion strains, locus YKL085W, strain MDH1, active compounds read low 0.0521 | S. cerevisiae deletion strains, locus YKL160W, strain elf1, active compounds read low 0.0679 | S. cerevisiae deletion strains, locus YKL190W, strain CNB1, active compounds read low 0.0517 | S. cerevisiae deletion strains, locus YKR001C, strain vps1, active compounds read low 0.0622 | S. cerevisiae deletion strains, locus YKR026C, strain gcn3, active compounds read low 0.356 | S. cerevisiae deletion strains, locus YKR091W, strain srl3, active compounds read low 0.5 | S. cerevisiae deletion strains, locus YLL001W, strain dnm1, active compounds read low 0.0604 | S. cerevisiae deletion strains, locus YLL026W, active compounds read low 0.0573 | S. cerevisiae deletion strains, locus YLL041C, strain sdh2, active compounds read low 0.132 | S. cerevisiae deletion strains, locus YLR027C, strain aat2, active compounds read low 0.0569 | S. cerevisiae deletion strains, locus YLR039C, strain RIC1, active compounds read low 0.0939 | S. cerevisiae deletion strains, locus YLR058C, strain SHM2, active compounds read low 0.786 | S. cerevisiae deletion strains, locus YLR102C, strain apc9, active compounds read low 0.0613 | S. cerevisiae deletion strains, locus YLR221C, strain rsa3, active compounds read low 0.0643 | S. cerevisiae deletion strains, locus YLR258W, strain gsy2, active compounds read low 0.0623 | S. cerevisiae deletion strains, locus YLR262C, strain YPT6 (second series), active compounds read low 0.0792 | S. cerevisiae deletion strains, locus YLR262C, strain YPT6, active compounds read low 0.124 | S. cerevisiae deletion strains, locus YLR268W, strain sec22, active compounds read low 0.0693 | S. cerevisiae deletion strains, locus YLR320W, strain mms22, active compounds read low 0.0884 | S. cerevisiae deletion strains, locus YLR330W, strain CHS5, active compounds read low 0.0553 | S. cerevisiae deletion strains, locus YLR342W, strain FKS1 (second series), active compounds read low 0.0627 | S. cerevisiae deletion strains, locus YLR342W, strain FKS1, active compounds read low 0.0636 | S. cerevisiae deletion strains, locus YLR357W, strain rsc2, active compounds read low 0.117 | S. cerevisiae deletion strains, locus YLR370C, strain arc18, active compounds read low 0.0611 | S. cerevisiae deletion strains, locus YLR371W, strain rom2, active compounds read low 0.0611 | S. cerevisiae deletion strains, locus YLR384C, strain iki3, active compounds read low 0.0615 | S. cerevisiae deletion strains, locus YLR418C, strain cdc73, active compounds read low 0.0961 | S. cerevisiae deletion strains, locus YML016C, strain PPZ1, active compounds read low 0.0529 | S. cerevisiae deletion strains, locus YML032C, strain rad52, active compounds read low 0.385 | S. cerevisiae deletion strains, locus YML120C, strain ndi1, active compounds read low 0.0583 | S. cerevisiae deletion strains, locus YML124C, strain tub3, active compounds read low 0.0625 | S. cerevisiae deletion strains, locus YMR058W, strain fet3, active compounds read low 0.0576 | S. cerevisiae deletion strains, locus YMR078C, strain ctf18, active compounds read low 0.553 | S. cerevisiae deletion strains, locus YMR125W, strain sto1, active compounds read low 0.0733 | S. cerevisiae deletion strains, locus YMR129W, active compounds read low 0.0569 | S. cerevisiae deletion strains, locus YMR205C, strain PFK2, active compounds read low 0.214 | S. cerevisiae deletion strains, locus YMR223W, strain ubp8, active compounds read low 0.0625 | S. cerevisiae deletion strains, locus YMR231W, strain pep5, active compounds read low 0.0683 | S. cerevisiae deletion strains, locus YMR307W, strain GAS1, active compounds read low 0.108 | S. cerevisiae deletion strains, locus YNL067W, strain RPL9B, active compounds read low 0.0496 | S. cerevisiae deletion strains, locus YNL071W, strain lat1, active compounds read low 0.0618 | S. cerevisiae deletion strains, locus YNL209W, strain ssb2, active compounds read low 0.0612 | S. cerevisiae deletion strains, locus YNL233W, strain BNI4, active compounds read low 0.0522 | S. cerevisiae deletion strains, locus YNL248C, strain rpa49, active compounds read low 0.0751 | S. cerevisiae deletion strains, locus YNL250W, strain rad50, active compounds read low 0.0636 | S. cerevisiae deletion strains, locus YNL271C, strain bni1, active compounds read low 0.0611 | S. cerevisiae deletion strains, locus YNL298W, strain CLA4, active compounds read low 0.0629 | S. cerevisiae deletion strains, locus YNL307C, strain MCK1, active compounds read low 0.0661 | S. cerevisiae deletion strains, locus YNL322C, strain KRE1 (second series), active compounds read low 0.0706 | S. cerevisiae deletion strains, locus YNL322C, strain KRE1, active compounds read low 0.0518 | S. cerevisiae deletion strains, locus YNR049C, strain mso1, active compounds read low 0.0568 | S. cerevisiae deletion strains, locus YNR052C, strain pop2, active compounds read low 0.749 | S. cerevisiae deletion strains, locus YOL006C, strain TOP1, active compounds read low 0.113 | S. cerevisiae deletion strains, locus YOL147C, strain pex11, active compounds read low 0.127 | S. cerevisiae deletion strains, locus YOR001W, strain rrp6, active compounds read low 0.0671 | S. cerevisiae deletion strains, locus YOR061W, strain CKA2, active compounds read low 0.0507 | S. cerevisiae deletion strains, locus YOR069W, strain VPS5, active compounds read low 0.0519 | S. cerevisiae deletion strains, locus YOR070C, strain gyp1, active compounds read low 0.0577 | S. cerevisiae deletion strains, locus YOR080W, strain dia2, active compounds read low 0.0646 | S. cerevisiae deletion strains, locus YOR083W, strain WHI5, active compounds read low 0.167 | S. cerevisiae deletion strains, locus YOR106W, strain vam3, active compounds read low 0.0652 | S. cerevisiae deletion strains, locus YOR136W, strain idh2, active compounds read low 0.0689 | S. cerevisiae deletion strains, locus YOR144C, strain elg1, active compounds read low 0.712 | S. cerevisiae deletion strains, locus YOR184W, strain ser1, active compounds read low 0.0694 | S. cerevisiae deletion strains, locus YOR265W, strain rbl2, active compounds read low 0.0565 | S. cerevisiae deletion strains, locus YOR270C, strain vph1, active compounds read low 0.0934 | S. cerevisiae deletion strains, locus YOR290C, strain snf2, active compounds read low 0.0963 | S. cerevisiae deletion strains, locus YOR316C, strain cot1, active compounds read low 0.0587 | S. cerevisiae deletion strains, locus YPL051W, strain arl3, active compounds read low 0.063 | S. cerevisiae deletion strains, locus YPL055C, strain LGE1, active compounds read low 0.0702 | S. cerevisiae deletion strains, locus YPL078C, strain atp4, active compounds read low 0.0642 | S. cerevisiae deletion strains, locus YPL106C, strain sse1, active compounds read low 0.104 | S. cerevisiae deletion strains, locus YPL240C, strain hsp82, active compounds read low 0.112 | S. cerevisiae deletion strains, locus YPL241C, strain CIN2, active compounds read low 0.0551 | S. cerevisiae deletion strains, locus YPR119W, strain clb2, active compounds read low 0.0623 | S. cerevisiae deletion strains, locus YPR141C, strain kar3, active compounds read low 0.0649 | S. cerevisiae deletion strains, locus YPR163C, strain tif3, active compounds read low 0.0763 | S. cerevisiae deletion strains, locus YPR167C, strain met16, active compounds read low 0.0614 | S. cerevisiae deletion strains, strain wtn01, active compounds read low 0.0583 | S. cerevisiae strains, strain wild type, active compounds read low 0.0541
inactive: S. cerevisiae deletion strains, locus YLR113W, strain HOG1, active compounds read low 1.04 | S. cerevisiae deletion strains, locus YNL183C, strain NPR1, active compounds read low 0.919 | S. cerevisiae deletion strains, locus YOL012C, strain htz1 0.214 | S. cerevisiae deletion strains, locus YOR231W, strain MKK1, active compounds read low 0.916 | S. cerevisiae deletion strains, locus YPL256C, strain CLN2, active compounds read low 0.971
